Measured values from PubChem BioAssay (NCATS).
Inconclusive results are not listed. Active and inactive are the calls of the source. The call rests on the fitted dose curve; in most records, active means well fitted curve in the direction sought with a large enough effect; inconclusive means small, poorly fitted or top-dose-only effect, or another doubt; inactive means no such curve, though single readings can be large; an effect the other way counts as inactive or inconclusive. Numbered stars: 1 amine (or outer) side, 2 acyl side, 3 side chain; on linkers, the order of the positions; unused ones are H or OH. Bridge positions count the residues as written; N and C are the ends. Square brackets hold non-standard residues; d marks the D form. Peptide text beside a SMILES is read from it. ξ: configuration not given here. Phe(3R-OH) = O=C([C@@H](N[*:1])[C@H](O[*:3])c1ccccc1)[*:2]; NMeTrp(4-OMe) = CN[C@@H](Cc1c[nH]c2cccc(OC)c12)C(=O)O; ξThr(3R)(O-yl) = C[C@@H](O[*:3])C(N[*:1])C(=O)[*:2]; NMeThr(3ξ) = CN[C@H](C(=O)O)C(C)O; NMeL = CN[C@@H](CC(C)C)C(=O)O; NMeV = CN[C@H](C(=O)O)C(C)C; ξIle = CC[C@H](C)C(N)C(=O)O; ξV = CC(C)C(N)C(=O)O

Columns and labels:
[1] = HEK293 12hr Apoptosis Induction qHTS against the NCATS CANVASS Library (AID 1347361); further: 0% is about no effect
Summary of the method: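 Luminescent caspase-3/7 signal, proportional to enzyme activity, was recorded from HEK293 cultures in DMEM + 10% FBS treated for 12 hours with titrated natural products (11 points). Doxorubicin (0.1nM - 4uM) served as control.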

[2] = qHTS for ATAD5 Agonist screened against the NCATS CANVASS Library (AID 1347367);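 further: luciferase reporter driven by ATAD5 which rises upon DNA damage; 0% is about no effect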
Summary of the method: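 Genotoxicity was scored as increased ATAD5-luciferase luminescence in HEK293T after 16hr of exposure, with cell viability measured by fluorescence beforehand in the same well.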

[3] = G06 Cancer Cell Toxicity qHTS against the NCATS CANVASS Library (AID 1347368); further: nearly all actives have a fitted effect of over 60% in size; further: potency means the concentration at half of the fitted maximal effect; on activity change, negative = cytotoxic: series mostly up to about 46 µM; on the % scale 0 is the no-effect control and ±100 the full control effect
Summary of the method: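 Cells were plated at 500 per well, then compounds were added over an 11-point range. After 72 hr at 37C, CellTiterGlo was added and luminescence measured as ATP content.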

[4] = qHTS for Antimalaria activity screened against the NCATS CANVASS Library (AID 1347380); further: nearly all actives have a fitted effect of over 40% in size; further: potency means the concentration at half of the fitted maximal effect
Summary of the method: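 Compounds are titrated over 11 concentrations onto Dd2 parasite cultures (0.3% parasitemia, 2.5% hematocrit). Growth over 72 h at 37C in low oxygen is measured as SYBR Green DNA fluorescence after lysis.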

[5] = qHTS for activators of Nrf2/ARE signaling pathway screened against the NCATS CANVASS Library (AID 1347391); further: 0% is about no effect; nearly all actives have a fitted effect of over 60% in size
Summary of the method: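 Beta-lactamase reporter signal, read as 460 and 530 nm emission under 405 nm excitation after 2 h CCF4 loading, reflected ARE activation in HepG2 cells treated 16 h with an 11-point series.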

[6] = qHTS for inhibitors of ER calcium dysfunction: SERCaMP assay screened against the NCATS CANVASS Library (AID 1347393); further: nearly all actives have a fitted effect of over 40% in size; further: potency means the concentration at half of the fitted maximal effect
Summary of the method: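 qHTS in SH-SY5Y reporter cells: 16 h compound pretreatment, 4 h thapsigargin, then secreted Gaussia luciferase measured by luminescence.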

[7] = Redox Reaction Profiling qHTS: Assay Interference Panel against the NCATS CANVASS Library (AID 1347401);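 further: 100% = activation by 2 µM chloranil control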
Summary of the method: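 Quantitative HTS over an 11-point series was run in HEPES pH 7.3 with 50 mM NaCl, 200 uM DTT and 5 uM resazurin. Initial and 15-min resorufin fluorescence readings were taken.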

[8] = ZIKV-mCherry secondary qHTS for Zika virus inhibitors (AID 1347158); further: top concentration of the series differs between compounds
Summary of the method: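 Compounds were tested in Vero monkey kidney cells infected with recombinant mCherry-expressing Zika virus at MOI 1 for 48-72 h at 37 °C. Fixed cells were nuclear-stained and imaged, and infection rate was taken as the fraction of mCherry-positive cells.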

[9] = test system: Zika virus NS2B-NS3 protease (linked construct); assay: 384 well plate NINDS Rhodamine confirmatory qHTS for Zika virus inhibitors (AID 1347164); further: potency means the concentration at half of the fitted maximal effect; nearly all actives have a fitted effect of over 65% in size
Summary of the method: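 Cleavage of Ac-LKRR-Rhodamine 110 (10 microM final) by linked protease (final 5, 30 or 60 nM) was followed as fluorescence at 485/538 nm after 25 min, room temperature, dark. Compounds preincubated ~15 min.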

[10] = Tertiary RLuc qRT-PCR qHTS assay for Zika virus inhibitors (AID 1347169); further: top concentration of the series differs between compounds; on the % scale 0 is the no-effect control and ±100 the full control effect; nearly all actives have a fitted effect of over 55% in size
Summary of the method: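 Inhibition of ZIKV-RLuc replication in Vero cells, read as Renilla luminescence 1-1.5 hrs after live-cell substrate addition, following 48-72 hrs infection at MOI 1-2 in presence of compound.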

[11] = qHTS for Hypoxia signaling pathway (HIF-1) agonists against the NCATS CANVASS Library (AID 1347375); further: 0% is about no effect
Summary of the method: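 Cells plated and rested 5 h, compounds pinned in DMSO across 11 concentrations, incubated 17 h at 37C, loaded with CCF4-AM for 2 h, fluorescence read at 460 and 530 nm, then CellTiter-Glo luminescence measured for viability and normalization.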

[12] = Vero-766 cells viability qHTS against the NCATS CANVASS Library: Counterscreen for Zika virus inhibition assay (AID 1347394); further: nearly all actives have a fitted effect of over 60% in size; further: potency means the concentration at half of the fitted maximal effect; on activity change, negative = cytotoxic: series mostly up to about 46 µM; on the % scale 0 is the no-effect control and ±100 the full control effect
Summary of the method: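 Counterscreen for toxicity: Vero 766 cells exposed 72 h to an 11-point compound series, viability by CellTiter-Glo.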

[13] = biological target: Phospholipid hydroperoxide glutathione peroxidase GPX4 (Homo sapiens) (UniProt P36969); assay: Primary qHTS Assay for Inhibitors of Recombinant Selenoprotein Glutathione Peroxidase 4 (GPX4) (AID 1845192); conditions: outcome: dose series up to 50 µM unless noted; further: series mostly up to about 50 µM; on the % scale 0 is the no-effect control and ±100 the full control effect; nearly all actives have a fitted effect of over 65% in size
Summary of the method: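 qHTS, GR-coupled: GPX4 200 nM + cpd 30 min RT → GSH 1 mM, NADPH 0.5 mM, GR 100 nM → CHP 0.5 mM start; fluor 340/450 at t0 and t15 min; no-enzyme wells as control.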

Phospholipid hydroperoxide glutathione peroxidase GPX4 (Homo sapiens), sequence (P36969 whole entry, looked up): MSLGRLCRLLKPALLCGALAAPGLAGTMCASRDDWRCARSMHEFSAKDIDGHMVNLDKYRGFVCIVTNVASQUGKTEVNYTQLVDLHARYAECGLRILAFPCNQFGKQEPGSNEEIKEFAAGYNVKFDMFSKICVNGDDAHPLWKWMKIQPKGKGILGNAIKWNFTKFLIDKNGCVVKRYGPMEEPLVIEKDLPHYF

CC1(C)CCC[C@]2(C)[C@@H]1CC[C@@]13C[C@@H](CC[C@H]12)C(C)(O)C3 (some centres undefined)
inactive: Potency [1] | Potency [2] | Potency [3] | Potency [4] | Potency [5] | Potency [6] | Potency [7]

O=C(NCc1ccccc1Cl)c1ccc2c(O)c(S(=O)(=O)c3ccccc3)c(=O)[nH]c2c1
inactive: Potency [8] | Potency [10]
active: Potency [9] 50.1 µM

Cc1cc(O)cc2oc(C[C@H](C)O)cc(=O)c12
inactive: Potency [1] | Potency [2] | Potency [11] | Potency [4] | Potency [5] | Potency [6] | Potency [12] | Potency [7]

COc1cc(/C=C2/C(=O)N(c3ccc(O)cc3C(=O)O)[C@H](c3ccc(O)c(OC)c3)C2C(=O)Nc2ccc(O)cc2C(=O)O)ccc1O (some centres undefined)
inactive: Potency [1] | Potency [3] | Potency [11] | Potency [5] | Potency [6]

C[C@@]12CCC[C@@](C)(C(=O)O)[C@H]1C[C@@H](O)[C@]13C[C@H]4C[C@H](O[C@@]4(C)C1)[C@@H]23
inactive: Potency [1] | Potency [2] | Potency [3] | Potency [4] | Potency [5] | Potency [6] | Potency [7]

O=C(O)[C@@]12CO[C@@]3(O)C4CCN(CC[C@H]31)[C@H]4c1c2[nH]c2ccccc12
inactive: Potency [1] | Potency [3] | Potency [11] | Potency [5] | Potency [6] | Potency [12]

CCC1=C2CCCN3C(=O)O[C@H]([C@H]1OC(C)=O)[C@H]23
active: Potency [4] 0.0059 µM
inactive: Potency [1] | Potency [3] | Potency [11] | Potency [5] | Potency [6] | Potency [12]

CC(O)/C=C/C1(O)C(C)(C)CC(O)CC1(C)O (centres undefined)
inactive: Potency [2] | Potency [3] | Potency [11] | Potency [5] | Potency [6] | Potency [12] | Potency [7]

COC1C(O)C(OC(N)=O)C(Oc2ccc3c(O)c(NC(=O)c4ccc(O)c(CC=C(C)C)c4)c(=O)oc3c2C)OC1(C)C (centres undefined)
active: Potency [6] 27.2 µM
inactive: Potency [1] | Potency [2] | Potency [3] | Potency [11] | Potency [5] | Potency [12]

C[C@@H]1C(=O)[C@]23CC[C@H]1C[C@]21O[C@H]2C(C)(C)C=CC(=O)[C@]23COC1=O
inactive: Potency [2] | Potency [3] | Potency [11] | Potency [4] | Potency [5] | Potency [6] | Potency [12] | Potency [7]

CC[C@@H]1C[C@@]2(CC)OC(=O)[C@@]3(CC)OC(=O)[C@@H]1[C@@H]23
inactive: Potency [1] | Potency [2] | Potency [3] | Potency [11] | Potency [5] | Potency [6] | Potency [12] | Potency [7]

CC[C@H](C)C(NC(=O)[C@@H](NC)C(C)C)C(=O)NC1C(=O)N(C)[C@@H](C(C)O)C(=O)N[C@@H](C(C)C)C(=O)N(C)[C@@H](CC(C)C)C(=O)NC(C(C)C)C(=O)N(C)[C@@H](C(C)C)C(=O)N(C)[C@@H](Cc2c[nH]c3cccc(OC)c23)C(=O)N[C@@H](C(C)C)C(=O)N[C@@H]([C@H](O)c2ccccc2)C(=O)N[C@@H](C(C)C)C(=O)O[C@@H]1C (stereo partly drawn) (H-[NMeV][ξIle][ξThr(3R)(O-yl)][NMeThr(3ξ)]V[NMeL][ξV][NMeV][NMeTrp(4-OMe)]V[Phe(3R-OH)]V; ester 3-C)
active: Potency [4] 3.75 µM | Potency [6] 27.2 µM
inactive: Potency [1] | Potency [2] | Potency [5] | Potency [7]

CC(C)CN1CC(CNC(=O)c2ccc(Oc3ccccc3)cc2)Oc2ccnc(-c3ccc(OCC(=O)O)cc3)c2C1=O (centres undefined)
inactive: Potency [8]
active: Potency [9] 28.2 µM

CC1C(=O)C23CCC1C[C@]21O[C@@H]2C(C)(C)C=CC(=O)[C@@]23COC1=O (some centres undefined)
inactive: Potency [1] | Potency [2] | Potency [3] | Potency [11] | Potency [5] | Potency [7]

COc1ccc([C@@H]2c3cc(OC)c(OC)cc3C(=O)[C@H](C)C2C)cc1OC (some centres undefined)
inactive: activation [2] -0.416% [at 9.19 µM] | activity change, negative = cytotoxic [3] 9.12% [at 9.19 µM] | activation [11] -1.07% [at 7.64 µM] | activation [5] 4.51% [at 9.19 µM] | activity change, negative = cytotoxic [12] -18.3% [at 9.19 µM]

O=C(CCCCCCC(=O)Nc1ccc(C2OC(CSc3nc(-c4ccccc4)c(-c4ccccc4)o3)CC(c3ccc(CO)cc3)O2)cc1)NO (centres undefined)
inactive: Potency [13]

C=C1[C@H]2CC[C@@]3(C=CC(=O)[C@@](C)(CCC(=O)Nc4c(O)ccc(C(=O)O)c4O)C3C2)[C@H]1O (some centres undefined)
inactive: Potency [1] | Potency [2] | Potency [3] | Potency [11] | Potency [4] | Potency [5] | Potency [6] | Potency [12]

C/C=C/C=C/C1(O)C2C=C3C(=O)CC45C(=O)C(O)=C(C)C(=O)C4C1C1(C(=O)C(O)=C(C)C(=O)C351)C2C (centres undefined)
inactive: Potency [1] | Potency [3] | Potency [11] | Potency [5] | Potency [6] | Potency [12]

C[C@@H](CCC[C@]1(C)C(=O)C=C[C@]23C[C@H]4C[C@H](O[C@@]4(C)C2)C31)C(=O)N[C@@H](CO)C(=O)O (some centres undefined)
inactive: Potency [1] | Potency [2] | Potency [3] | Potency [6] | Potency [7]

CO[C@@H]1C[C@@H](C[C@H]2CC[C@H](C)[C@H]([C@@H](C)C(=O)O)O2)O[C@]2(O[C@](C)([C@H]3CC[C@@](C)([C@@H]4O[C@@H]([C@H]5O[C@](C)(O)[C@H](C)C[C@@H]5C)C[C@@H]4C)O3)C[C@H]2C)[C@@H]1C
active: Potency [3] 0.132 µM | Potency [4] 0.0042 µM | Potency [12] 4.67 µM
inactive: Potency [1] | Potency [2] | Potency [5] | Potency [6]
